Source: PubChem BioAssay
This excerpt belongs to a sample that is enriched for hits.
PRC2 inh: inhibitors of human EZH2/PRC2 methyltransferase; Q15910; PRC2 H3K27 methylation, DELFIA TRF, 1 h; inhibition, % at 12.5 µM; actives 0.35% (n = 57,000); AID 651548;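 active means mean inhibition of replicates at least 50% and every single replicate also reaching 50%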;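 further: dimethyl H3K27 on biotinylated H3 21-44 peptide detected by antibody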
Numbers stand for hits; 0 = inactive.

SMILES	PRC2 inh
COc1ccc(NC(=O)CSc2nnc(C)c(=O)[nH]2)cc1Cl	0
O=C(N[C@H]1CC[C@@H](CCn2cc(C3(O)CCCC3)nn2)O[C@@H]1CO)C1CCCCC1	0
O=C(Oc1ccc2ccccc2c1)c1ccccc1S(=O)(=O)c1ccccc1[N+](=O)[O-]	0
COC(=O)CCCCCCC(=O)N/N=C/c1ccc(OC)cc1OC	0
CCCCCCCCc1ccc(-c2ccc(C(=O)O)cc2)cc1	72
C[C@@H]1CN([C@H](C)CO)S(=O)(=O)c2ccc(C3=CCCC3)cc2O[C@H]1CN(C)Cc1ccccn1	0
CC(=O)c1c(O)cc(O[C@@H]2O[C@H](CO)[C@@H](O)[C@H](O)[C@H]2O)cc1O	94
COC(=O)C(CC#Cc1ccc2c(c1)[C@]1(C(=O)N2)[C@H](C(=O)O)[C@H]2C(=O)O[C@H](c3ccccc3)[C@H](c3ccccc3)N2[C@@H]1c1ccc(OCCO)cc1)C(=O)OC	0
N#Cc1ccccc1OCCCCSc1ncccn1	0
COc1ccc(-c2nc(SCC(=O)Nc3cccc(C(F)(F)F)c3)n[nH]2)cc1	0
COc1ccc(CCNC(=O)c2c(-c3c(F)cccc3Cl)noc2C)cc1OC	0
O=c1cc(-c2ccc(O)c(O)c2)oc2c(C3O[C@H](CO)[C@H](O)[C@H](O)[C@H]3O)c(O)cc(O)c12 (stereo partly drawn)	81
Cc1ccc(S(=O)(=O)NC(C)C(=O)Nc2cccc(C(F)(F)F)c2)cc1 (stereo not drawn)	0
O=C(C[C@H]1C[C@H]2c3cc(NS(=O)(=O)c4ccc(F)cc4)ccc3O[C@H]2[C@H](CO)O1)NCc1ccc(-c2ccccc2)cc1	0
Cc1cc(Cl)ccc1OC(C)C(=O)Nc1ccc(C(=O)Nc2ccccc2C(=O)O)cc1 (stereo not drawn)	60.1
CCCNC(=O)N(C)C[C@H]1Oc2cc(C#CC3CC3)ccc2S(=O)(=O)N([C@H](C)CO)C[C@H]1C	0
O=c1c(O[C@@H]2O[C@H](CO)[C@@H](O)[C@H](O)[C@H]2O)c(-c2ccc(O)cc2)oc2cc(O)cc(O)c12	0
COc1cc(/C=C/c2ccc(OC)cc2OC)cc(OC)c1	51.3
COc1ccc(C)cc1NC(=O)CN1C(=O)c2cccc3cccc1c23	0
Oc1ccc([C@@H]2Oc3cc(O)cc(O)c3C[C@@H]2O)cc1	89
COc1ccc(/C=C/c2cc(O)cc(O[C@@H]3O[C@H](CO)[C@@H](O)[C@H](O)[C@H]3O)c2)cc1	0
CC(C)(c1ccc(NS(=O)(=O)C(F)(F)F)cc1)c1ccc(C(C)(C)c2cccc(NS(=O)(=O)C(F)(F)F)c2)cc1	52
O=C(COc1ccccc1C(=O)O)Nc1ccccc1	0
Brc1ccc2nc(NCc3ccccn3)nc(-c3ccccc3)c2c1	0
CO[C@H]1CN(C)C(=O)c2cc(NC(C)=O)ccc2OC[C@@H](C)N(CCc2ccccc2)C[C@H]1C	0
SMILES	PRC2 inh
O=C(CC1(O)C(=O)N(Cc2ccccc2)c2ccc(Br)cc21)c1ccccc1[N+](=O)[O-] (stereo not drawn)	0
O=C(N=NC=C1C=CN(O)C=C1)c1ccccc1O	0
Cc1ccc(OCc2nc(N)nc(N(C)C)n2)cc1C	0
CC1OC(Oc2cc(O)c3c(=O)c(OC4OC(CO)C(O)C(O)C4OC4OC(C)C(O)C(O)C4O)c(-c4ccc(O)cc4)oc3c2)C(O)C(O)C1O (stereo not drawn)	0
COc1c(O)cc2c(c1O)[C@H]1O[C@H](CO)[C@@H](O)[C@H](O)[C@@H]1OC2=O	0
CCNC(=O)C[C@H]1C=C[C@H](NC(=O)NC2CCCCC2)[C@@H](CO)O1	0
COc1ccc(C#Cc2ccc3c(c2)[C@]2(C(=O)N3)[C@H](c3ccccc3OCCO)N3[C@H](c4ccccc4)[C@H](c4ccccc4)OC(=O)[C@H]3[C@@H]2C(N)=O)cc1	0
COc1ccc(CCNc2ncnc3scc(-c4cccs4)c23)cc1OC	0
C[C@@H]1CN([C@@H](C)CO)S(=O)(=O)c2ccc(C3=CCCCC3)cc2O[C@@H]1CN(C)Cc1ccccc1	0
C[C@H](CO)N1C[C@H](C)[C@H](CN(C)C(=O)CC2CC2)Oc2cc(C3=CCCC3)ccc2S1(=O)=O	54.8
Cn1c(NCCCN)nc2c1c(=O)n(Cc1ccccc1Cl)c(=O)n2C	0
COc1ccccc1CNC(=O)C[C@H]1C[C@@H]2c3cc(NC(=O)C4CCOCC4)ccc3O[C@@H]2[C@@H](CO)O1	0
COc1ccc(NC(=O)N(C)C[C@H]2OCCCC[C@@H](C)Oc3ccc(N(C)C)cc3C(=O)N([C@@H](C)CO)C[C@H]2C)cc1	0
C=CCN1C(=O)[C@@]2(O[C@@H](CCn3cc(CCO)nn3)[C@H]([Si](C)(C)c3ccc(OC)cc3)[C@H]2C)c2cc(N3C(=O)c4cccc5cccc3c45)ccc21	0
CCCCCCN(CCCCCC)C(=O)Cc1c(-c2ccc(F)cc2)[nH]c2ccccc12	0
O=C(C[C@@H]1C[C@H]2c3cc(NC(=O)NC4CCCC4)ccc3O[C@H]2[C@H](CO)O1)NC1CCCC1	0
COc1cc(O[C@@H]2O[C@H](CO)[C@@H](O)[C@H](O)[C@H]2O)c2c(=O)cc(-c3ccccc3)oc2c1OC	0
Nc1c(S(=O)(=O)O)cc(Nc2cccc3ccccc23)c2c1C(=O)c1ccccc1C2=O	82
COC(=O)C[C@H]1O[C@@]2(C[C@@H]1[Si](C)(C)C)C(=O)N(C)c1ccccc12	0
CCCc1cc(=O)oc2cc(OCc3cc(C(=O)O)oc3C)ccc12	0
C[C@@H]1O[C@@H](OC[C@H]2O[C@@H](OCCc3ccccc3)[C@H](O)[C@@H](O)[C@@H]2O)[C@H](O)[C@H](O)[C@H]1O	52.0
Cc1occc1-c1nnc2sc(-c3ccc(-c4ccccc4[N+](=O)[O-])o3)nn12	0
COC(=O)c1c(C)oc2ccc(N(C(=O)c3ccncc3)S(=O)(=O)c3ccc(F)cc3C)cc12	0
CC(C)(C)[S@](=O)N1Cc2cc(C(=O)NCCc3ccncc3)nc(-c3cccc(-c4cccc(C#N)c4)c3)c2[C@@H]1CCO	0
COCc1cc(O)c(O)c(O)c1-c1c(COC)cc(O)c(O)c1O	88
COc1ccc(-c2cc(-c3cccs3)nc(SC(C(=O)O)c3ccccc3)c2C#N)cc1 (stereo not drawn)	72.1
O=C(CSc1n[nH]c(-c2ccc(Cl)cc2)n1)Nc1c(F)cc(F)cc1Br	0
Cc1ccc(CCN=c2c([N+](=O)[O-])nn(-c3ccc4c(c3)OCCO4)n2O)cc1	0
